# Assay results: publication PMC5540273 (PLoS ONE, 2017)
# Test system: HUNK
# Conditions: concentration: 1 μM, replicates: in singlicate; n = 1
# 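Also: KINOMEscan kinase panel screen.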
row,SMILES,%Inh
1,N#Cc1ccc(-c2cc(-c3c[nH]nc3-c3ccccn3)ccn2)cc1 [GW693028],0%
2,CCc1ccnc(/C=C/c2n[nH]c3cc(Sc4ccccc4C(=O)NC)ccc23)c1,0%
3,NCCNS(=O)(=O)c1ccc(-c2ccnc3[nH]ccc23)cc1 [GSK977617],0%
4,Cc1cccc(-c2nc(Nc3ccc4ncsc4c3)c3ccccc3n2)n1 [GW867588],45%
5,O=C1NC(=O)C(N2CCc3ccccc32)=C1c1cccc(Cl)c1 [SB-408010],20%
6,NS(=O)(=O)c1cccc(-c2ccc3ncc(N4CCOCC4)nc3c2)c1 [GSK1535721],0%
7,CN1c2ccc(CNc3ccc(F)cc3)cc2-c2c(cnn2C)S1(=O)=O,34%
8,Cn1ccc2ncnc(Oc3ccc(NC(=O)Nc4ccncc4)c(Cl)c3)c21,0%
9,COc1cc(Nc2nccc(N3CCC(NC(=O)c4cccc(NC(C)=O)c4)C3)n2)cc(OC)c1OC (centres unmarked) [GSK1379754],0%
10,CSc1ccc(-c2cc3ncnc(SCC(=O)O)c3s2)cc1,0%
11,CC(C)(C)n1cnc2c(N)ncnc21 [SKF-97359],19%
12,Cc1nnc(-c2ccc(C)c(-c3ccc(C(=O)Nc4ccc(NS(C)(=O)=O)cc4)cc3)c2)o1 [GW702865],15%
13,COc1ccc(S(=O)(=O)NC2CCN(c3cc(C)nc(Nc4cccc(C#N)c4)n3)CC2)cc1.O=C(O)C(F)(F)F [GSK1653539],2%
14,Cc1c2ccc(N(C)c3ccnc(Nc4cccc(S(N)(=O)=O)c4)n3)cc2nn1Cc1ccccc1.Cl.Cl [GW787226],30%
